Bioassay records (PubChem BioAssay)
EphB4 ephrin blk: EphB4-ephrin-B2 interaction antagonism; EphB4 LBD / TNYL-RAW-Alexa532 peptide, fluorescence polarization; inhibition, % at 7 µM; hit rate 0.15% among 97,000;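 active = inhibition above the screen-wide mean inhibition plus 3 SD, cut at about 15% in these data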
CYP2C9 activ: CYP2C9 (human) activation; P11712; activation factor at 5 µM; recombinant CYP2C9, luciferin-H conversion, luminescence; stronger effect = higher value; factor 1 = untreated enzyme, 0 = blocked; AID 1024; hit rate 1.4% among 96,000;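 active = activation factor of 2 or more for CYP2C9 at a 5 µM dose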
CYP2C9 inhib: human CYP2C9 inhibition | P11712 | CYP2C9 Supersomes, luciferin-H conversion, luminescence | hit rate 20% among 96,000 | inhibition, % at 5 µM;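 active = blocking of liver enzyme CYP2C9 beyond about 50% at 5 µM, limit read from the data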
CYP2C19 act: cytochrome P450 2C19 (human) activation; recombinant CYP2C19, luciferin-H EGE luminescence; stronger effect = higher value; 0 = fully inhibited enzyme, 1 = untreated enzyme; activation factor at 5 µM; 96,000 tested, under 10 active; AID 1025;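 active = activation factor of at least 2 at 5 µM in the primary screen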
Target sequence (P33261 whole entry, looked up): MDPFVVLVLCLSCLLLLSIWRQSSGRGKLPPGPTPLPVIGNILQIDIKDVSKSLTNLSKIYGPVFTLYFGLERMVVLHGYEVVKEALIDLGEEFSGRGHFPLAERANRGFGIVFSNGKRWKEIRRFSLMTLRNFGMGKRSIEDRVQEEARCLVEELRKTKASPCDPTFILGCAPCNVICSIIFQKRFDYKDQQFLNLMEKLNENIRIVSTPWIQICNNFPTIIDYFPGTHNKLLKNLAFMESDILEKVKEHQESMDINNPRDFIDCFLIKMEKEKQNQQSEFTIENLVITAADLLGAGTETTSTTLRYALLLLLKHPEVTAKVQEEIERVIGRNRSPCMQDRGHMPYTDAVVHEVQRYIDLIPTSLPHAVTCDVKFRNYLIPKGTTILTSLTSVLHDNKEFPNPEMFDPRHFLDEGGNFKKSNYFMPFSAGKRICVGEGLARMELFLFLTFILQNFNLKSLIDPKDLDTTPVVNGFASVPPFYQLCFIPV
CYP2C19 inh: inhibitors of human CYP2C19 | inhibition, % at 5 µM | CYP2C19 Supersomes, luciferin-H EGE luminescence, 30 min | P33261 | hit rate 21% among 96,000 | AID 778;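 active = CYP2C19 inhibition above a set limit at 5 µM in the primary screen, cut at about 50% in these data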
Large screens that a line does not name were inactive. The list is not random: actives were taken first. Their share in the collection is about 27%.

COc1cccc(CNS(=O)(=O)c2cc(Br)cc3c2N(C(C)=O)C(C)C3)c1 (stereo not given)	CYP2C9 activ 2.1, CYP2C19 inh 74.3
O=C(COc1ccc(-c2nnc(N3CCCCC3)c3ccccc23)cc1)N1CCCCC1	none (no result: CYP2C9 activ, CYP2C9 inhib, CYP2C19 act, CYP2C19 inh)
O=C1CN(C(=O)CSc2nnc(-c3ccccc3)n2Cc2ccc3c(c2)OCO3)c2ccccc2N1	CYP2C19 inh 63
O=C(C/C=N/OCc1ccccc1F)c1cnc(-c2ccc(Cl)cc2)s1	CYP2C19 inh 96
N#Cc1cccc(NC(=O)COc2ccc(-n3ccnc3)cc2)c1	CYP2C9 inhib 99, CYP2C19 inh 100
COc1ccc(N2CCN(C(=O)CSc3ccccc3N)CC2)cc1	CYP2C9 inhib 68.6, CYP2C19 inh 58.0
O=C1OCc2cc(NS(=O)(=O)c3cccs3)ccc21	CYP2C9 inhib 89, CYP2C19 inh 76
Cc1c(F)cccc1NS(=O)(=O)c1ccccc1C#N	CYP2C19 inh 58.9
CC(C)Oc1ccc2nnnn2n1	none
CCN(CC)CCCN(C(=O)c1cccs1)c1nc(-c2ccc(OC)cc2)cs1	none
Cn1c(SCc2nc(-c3ccc(Br)cc3)no2)nnc1-c1ccco1	none
CC1=CC(C)(C)N=C(NC#N)N1	none (no result: EphB4 ephrin blk)
CCOC(=O)c1c(NC(=O)C2C3CCC(O3)C2C(=O)O)sc(C)c1-c1ccc(F)cc1 (stereo not given)	none
CC(C)(C)c1cc(/C=N/NC(=O)Cc2nc3ccccc3[nH]2)cc(C(C)(C)C)c1O	CYP2C9 inhib 99, CYP2C19 inh 93
COc1ccc(-c2nnc(SCc3ncc(-c4ccccc4)o3)o2)cc1	CYP2C19 inh 86.7
COc1cccc(C(=O)N2CCN(C(=O)c3cccs3)CC2)c1OC	none
Cn1ccnc1SC(=O)N1c2ccccc2Sc2ccccc21	CYP2C9 inhib 97.0, CYP2C19 inh 83.9
CCn1c(SCC(=O)NCc2ccc3c(c2)OCO3)nnc1-c1cccs1	CYP2C9 inhib 77
O=C1c2ccccc2C(O)(Cc2ccccc2)N1c1ccc2c(c1)OCO2 (stereo not given)	CYP2C9 inhib 90, CYP2C19 inh 87 (no result: EphB4 ephrin blk)
CCCn1cnc2cc(NCc3cccc(OC)c3O)ccc21	CYP2C9 inhib 58, CYP2C19 inh 86
CCOC(=O)c1c(C)oc2c1c1c(c3ccccc32)OCN(Cc2cccnc2)C1	EphB4 ephrin blk 16, CYP2C9 inhib 54
CN(CC(=O)Nc1cccc2c1CCCC2)S(=O)(=O)c1ccc(Br)cc1	none
COc1ccc(OC)c(C2N(c3ccc(Cl)cc3)C(=O)C3CCCN32)c1 (stereo not given)	none
O=C(NCc1ccc2c(c1)OCO2)C1CCCN1C(=O)Nc1ccc(F)cc1 (stereo not given)	none
CC(=O)c1sc(NC(=O)c2ccc(F)c(F)c2)nc1C	none
CCCN1C(=O)c2ccccc2NC1c1ccc(OC)cc1O (stereo not given)	CYP2C19 inh 80.8
NC(=O)C1(N2CCCCC2)CCN(C(=O)c2ccc(-n3cnnn3)cc2)CC1	none
CCOc1ccc2c(C)c(C(=O)O)oc2c1OCC	none
O=C(c1cc2sccc2n1Cc1ccccc1)N1CCN(c2nc3ccccc3s2)CC1	CYP2C9 inhib 53
CCCOC(=O)CN1C(=O)c2ccc(C(=O)OCCC)cc2C1=O	none
CC(C)C(=O)Nc1c2c(nc3ccccc13)N(C)CC2	none
O=C(c1ccc(Br)o1)N1CCN=C1SCc1cccc(F)c1	CYP2C9 inhib 59, CYP2C19 inh 91
COc1ccccc1NC(=O)Cc1csc(NC(=S)Nc2ccccc2)n1	CYP2C9 inhib 66
CCN(CC)C1CCCCC1NS(=O)(=O)c1ccc(Cl)cc1 (stereo not given)	none
O=C(Nc1cccc2nsnc12)c1ccc(F)cc1	none
CC1(C)CC(=O)c2cc(OCC(=O)N3CCCCCC3)ccc2O1	none
CC(C)OCCCNC(=O)c1ccc(CS(=O)(=O)Cc2ccccc2F)o1	none
CCOC(=O)c1cccc(N2C(=O)c3ccccc3S2(=O)=O)c1	CYP2C9 inhib 68.4, CYP2C19 inh 56.4
COc1ccc(-n2nnc3c(=O)n(CC(=O)N4CCCCC4)cnc32)cc1	none (no result: EphB4 ephrin blk)
CC(C(=O)N1c2ccccc2Sc2ccccc21)n1nnc(-c2cccs2)n1 (stereo not given)	CYP2C9 inhib 83, CYP2C19 inh 51
Cc1c(C(=O)O)oc2ccc(S(=O)(=O)N3CCC(C)CC3)cc12	none (no result: EphB4 ephrin blk)
CCOC(=O)N1CCN(C(=O)CSc2nnc(-c3cccs3)o2)CC1	none
CCCOC(=O)CSc1nnc(-c2ccccc2Cl)o1	CYP2C19 inh 67.3
CC(/C=N/n1c(COc2ccccc2)n[nH]c1=S)=C\c1ccccc1	none
COc1ccc(NC(=O)C2CCCN(S(=O)(=O)c3c(C)n[nH]c3C)C2)c(OC)c1 (stereo not given)	CYP2C19 inh 52
COc1ccc(N2CCN(C(=O)CSc3nnc4n3C(C)(C)Cc3ccccc3-4)CC2)cc1	CYP2C19 inh 58.0
CCOC(=O)c1cc(C)n(Cc2ccc(OCC)c(OC)c2)c1C	CYP2C9 inhib 59.4
Cc1nnc(NC(=O)CSc2cn(Cc3ccccc3)c3ccccc23)s1	none
COC(=O)c1ccc2c(=O)n(CCCCCC(=O)NCc3ccc4c(c3)OCO4)c(=O)[nH]c2c1	CYP2C9 inhib 51.9
Cc1nnc2ccc(N3CCN(C(=O)c4ccccc4)CC3)nn12	none
CC(C)OC(=O)c1c(N)n(CCCN2CCOCC2)c2nc3ccccc3nc12	none
O=C(Nc1ccn(Cc2c(F)c(F)cc(F)c2F)n1)c1cccc(Cn2cc([N+](=O)[O-])cn2)c1	CYP2C9 inhib 81.5, CYP2C19 inh 73.4
Cn1cccc1Cc1nnc(SCC(=O)Nc2cccc(Cl)c2)n1-c1ccc(F)cc1	none (no result: EphB4 ephrin blk)
CCOC(=O)c1ccc(NC(=O)c2nn(CC)cc2Br)cc1	none
CCn1c(SCC(=O)OCc2ccccc2)nnc1-c1ccco1	none
C#CCN(C)CC/C=C1\c2ccccc2CSc2ccccc21	none (no result: CYP2C9 activ, CYP2C9 inhib, CYP2C19 act, CYP2C19 inh)
O=S(=O)(N/N=C\c1ccc2c(c1)OCO2)c1ccc(Cl)cc1	CYP2C9 inhib 86.0
O=C(CN(C1CCCCC1)S(=O)(=O)c1ccccc1)N1CCCC1	CYP2C9 inhib 51
COc1ccc(CCn2c(=N)c(C(=O)N3CCN(C)CC3)cc3c(=O)n4ccccc4nc32)cc1	CYP2C19 inh 72.0
COc1cccc(/C(O)=C2/C(=O)C(=O)N(CCCN3CCOCC3)C2c2ccncc2)c1 (stereo not given)	none (no result: CYP2C19 act, CYP2C19 inh)
CCOC(=O)Cn1ncc2c(=O)oc3ccccc3c21	none
CCOC(=O)C(NCc1ccccc1OC)(NC(=O)CC)C(F)(F)F (stereo not given)	none
COc1ccc(C(=O)c2ccc(N3CCN(C(=O)c4ccc(F)cc4)CC3)c(F)c2)cc1Br	CYP2C19 inh 65.9
COc1ccc2c(c1)CCc1c(C(=O)NCc3ccco3)noc1-2	CYP2C19 inh 62 (no result: EphB4 ephrin blk)
CC(C)n1c2ccccc2c2nc3ccccc3nc21	none
Clc1ccc(CSc2nnc(CN3CCOCC3)n2-c2ccccc2)cc1Cl	CYP2C9 inhib 61.8, CYP2C19 inh 84.4
c1cc2c3c(cccc3c1)NC1(CCCCC1)N2	CYP2C9 inhib 52, CYP2C19 inh 72
CCOC(=O)N1CCC(N2Cc3cccc(C(=O)Nc4ccc(CC)cc4)c3C2=O)CC1	CYP2C9 inhib 99.8, CYP2C19 inh 93.8
COc1ccc2c(c1)c1nnc(SCC(=O)N3CCCCC3C)nc1n2C (stereo not given)	none
CC(C)C(c1nnnn1C1CCCCC1)N1CCc2ccccc2C1 (stereo not given)	none
CC1(C)Cc2c(c(N3CCOCC3)nc3sc4c(N5CCOCC5)nnnc4c23)CS1	CYP2C9 inhib 78
O=C(Cn1nnc(-c2ccccc2-n2cnnn2)n1)N1CCCCC1	none
COC(=O)c1ccc(NC(=O)CCN2CCN(c3ccccc3)CC2)cc1	CYP2C9 inhib 55.2
CCOc1ccc(-c2cc(C(=O)O)c3ccccc3n2)c(OCC)c1	none (no result: CYP2C9 activ, CYP2C9 inhib, CYP2C19 act, CYP2C19 inh)
